# Inconclusive results are not listed. Activity calls are given as the source filed them. Calls come from the whole dose curve; as a rule, active = well fitted inhibition curve with a large enough effect; inconclusive = small, poorly fitted or top-dose-only effect; inactive = no such curve, though single readings can be large or run the other way.
# Target: Coelenterazine h 2-monooxygenase (Renilla reniformis) (UniProt P27652)
# Assay: qHTS Assay for Inhibitors of Sea Pansy Luciferase from the GSK Published Protein Kinase Inhibitor Set
# Text: FLuc (firefly luciferase) is the prototypical bioluminescent reporter gene from Photinus pyralis.[1] The enzyme catalyzes the oxidation luciferin via luciferin-AMP to produce light. FLuc is used in cell-based reporter gene-based assays for screening small molecule chemical libraries. However, small molecule luciferase inhibitors present in most large chemical libraries are often enriched in the output of high throughput screens using this reporter sometimes complicating interpretation and candidate selection.
# RLuc is a bioluminescent reporter gene luciferase from Renilla reniformis, also known as the sea pansy. RLuc uses the luciferin substrate coelenterazine. […]
# Three microliters containing renilla luciferase substrate in buffer (final concentrations: 50mM Tris acetate, pH 7.5, 100uM NaCl, 0.01% Tween-20, 0.05% BSA, 5uM coelenterazine h) are dispensed into each well of a Greiner white, solid-bottom 1536-well format plate using a flying reagent dispenser (FRD). These assay plates were then treated with 23nL of compound or DMSO using a Kalypsys pin tool, which allows for delivery of a 7-point interplate titration of each compound to the assay plate (quantitative HTS), with final compound concentrations ranging from approximately 60uM to 300pM. […] Luciferase activity was then measured using an Envision plate reader (PerkinElmer), with an average incubation time of 2 min.
# Sequence of Coelenterazine h 2-monooxygenase (Renilla reniformis) (P27652 whole entry, looked up): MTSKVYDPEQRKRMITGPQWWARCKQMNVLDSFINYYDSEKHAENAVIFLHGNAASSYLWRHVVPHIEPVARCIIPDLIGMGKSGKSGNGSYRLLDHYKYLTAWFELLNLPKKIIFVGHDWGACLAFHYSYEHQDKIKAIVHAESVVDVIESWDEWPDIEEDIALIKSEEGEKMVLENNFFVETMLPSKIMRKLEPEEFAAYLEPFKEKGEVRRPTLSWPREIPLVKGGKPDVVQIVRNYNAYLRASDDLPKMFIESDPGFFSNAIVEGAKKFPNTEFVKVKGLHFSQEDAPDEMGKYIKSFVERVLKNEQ
smiles,measurement,value
CNC(=O)Oc1cc(C)c(C=Cc2cncc(C(=O)NC)c2)c(C)c1,outcome,inactive
